Experimental data published in PubChem BioAssay (NCI).
Compounds without any hit were thinned out: in the full panel of roughly 83,000, 20% have a hit.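 Growth was measured after 48 h exposure to one concentration of compound in 96-well plates. Values under 10 count as active.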 Active and inactive are the calls of the source.

How the values were obtained:
Experiment in all cases: NCI-60 one-dose screen, 48 h (100 = growth as untreated, 0 = no growth, -100 = all killed)
Settings in all cases: 10 µM unless noted
[1] = tested on: SR leukemia
[2] = tested on: OVCAR-8 ovarian
[3] = tested on: OVCAR-5 ovarian
[4] = tested on: SK-OV-3 ovarian
[5] = tested on: IGROV1 ovarian
[6] = tested on: OVCAR-3 ovarian
[7] = tested on: HS 578T breast
[8] = tested on: NCI/ADR-RES ovarian
[9] = tested on: T-47D breast
[10] = tested on: BT-549 breast
[11] = tested on: MDA-MB-435 melanoma
[12] = tested on: SW-620 colon
[13] = tested on: MCF7 breast
[14] = tested on: HCT-116 colon
[15] = tested on: HCC-2998 colon
[16] = tested on: KM12 colon
[17] = tested on: OVCAR-4 ovarian

Measured: growth

CN1C(=O)C(C(=O)/C=C/c2ccccc2C(=O)O)C(=O)N(C)C1=O
inactive: [1] 98.1% | [2] 102% | [3] 104% | [4] 88.8% | [5] 119% | [6] 110% | [7] 98.5% | [8] 114% | [9] 89.2% | [10] 90.4% | [11] 101% | [12] 109% | [13] 112% | [14] 97.3% | [15] 116% | [16] 104%

COc1ccc(NC(=O)c2sc3c(=O)[nH]c(C(F)(F)F)nc3c2C)cc1
inactive: [1] 106% | [2] 100% | [3] 116% | [4] 98.5% | [5] 90% | [6] 112% | [7] 104% | [8] 102% | [9] 89.7% | [10] 103% | [11] 103% | [12] 112% | [13] 84.3% | [14] 100% | [15] 111% | [16] 106%

COC(=O)C(Br)(C(=O)OC)C(Br)C(Br)C(Br)c1ccccc1 (stereo unspecified)
active: [6] -37% | [12] -79% | [14] -92.6%
inactive: [1] 47.6% | [2] 73.1% | [3] 126% | [17] 83.6% | [4] 102% | [5] 39.1% | [7] 114% | [8] 104% | [10] 108% | [11] 47.9% | [13] 18.3% | [15] 98.4% | [16] 89.9%

O=C(Nc1ccccc1)c1cc2ccccc2s1
inactive: [1] 82.1% | [2] 96.9% | [17] 60% | [4] 99.4% | [5] 87.3% | [6] 105% | [7] 98.5% | [8] 94.4% | [9] 38.1% | [10] 95.9% | [11] 109% | [12] 101% | [13] 46.8% | [14] 75.8% | [15] 48.9% | [16] 29.8%

C=CCOC(=O)C1=C(C)NC2=C(C(=O)CC(C)(C)C2)C1c1ccc(OC)cc1 (stereo unspecified)
inactive: [1] 98.8% | [2] 93% | [3] 107% | [17] 110% | [4] 82.1% | [5] 105% | [6] 107% | [7] 90.6% | [8] 103% | [10] 94.1% | [11] 105% | [12] 98.9% | [13] 97.4% | [14] 88.8% | [16] 94.8%

CN1C2CCC1/C(=C\c1ccc(F)cc1)C(=O)/C2=C/c1ccc(F)cc1
active: [2] -19.8% | [14] 9.46%
inactive: [1] 21.6% | [3] 72.3% | [17] 39.1% | [4] 79.8% | [5] 61.9% | [6] 21% | [7] 75% | [8] 20.2% | [9] 41.2% | [10] 39.6% | [11] 31.3% | [13] 24.5% | [15] 82.6% | [16] 31.3%

O=C(c1ccccc1)C1OC1C(=O)c1ccccc1 (stereo unspecified)
inactive: [1] 14.3% | [2] 25.4% | [3] 30.2% | [4] 54.3% | [5] 24.6% | [6] 35.2% | [7] 54.2% | [10] 92.1% | [13] 16.8% | [15] 69.8% | [16] 55.5%
active: [8] -18.5% | [9] -7.04% | [11] 1.06% | [14] -5.13%

O=c1c2cc(Br)cc(Br)c2nc(-c2ccc(Cl)cc2)n1/N=C/c1cccc(F)c1
active: [17] -11%
inactive: [1] 62.7% | [2] 29.4% | [3] 61% | [5] 33.1% | [6] 49.8% | [7] 35.2% | [8] 40.3% | [9] 48.8% | [10] 74.4% | [11] 78.8% | [12] 74.7% | [13] 52.5% | [14] 18.5% | [15] 84% | [16] 70.2%

CCN(CC)CCNC(=O)n1cc(-c2ccncc2)c(-c2cc(Cl)cc(OC)c2)n1
inactive: [1] 51% | [2] 27.7% | [3] 88.4% | [17] 70.4% | [4] 47.8% | [5] 86% | [6] 94.3% | [7] 88% | [8] 86% | [10] 95.6% | [11] 83.5% | [12] 100% | [13] 87.7% | [14] 85.5% | [15] 113% | [16] 98.3%

Nc1cc(C(=O)O)cc(C(=O)O)c1
inactive: [1] 75.3% | [2] 99.3% | [3] 105% | [4] 97% | [5] 102% | [6] 123% | [7] 113% | [8] 112% | [9] 97.1% | [10] 107% | [11] 108% | [12] 110% | [13] 99.8% | [14] 101% | [15] 121% | [16] 111%

CCCCCCCCCCCCCC1=NC(C)(C)CN1C(C)C
active: [1] -46.5% | [2] -12.4% | [17] 7.76% | [5] -30.4% | [6] -56.3% | [7] -28.1% | [8] -12.4% | [9] -22.3% | [11] -57.3% | [12] -67.2% | [13] -41.3% | [14] -72.6% | [15] -90.6% | [16] -75.5%
inactive: [3] 39.7% | [10] 22.8%

Nc1c(C(=O)C[C@@H](N)CO)ccc2c1C(=O)CCO2
active: [12] 5.93% | [15] -5.53%
inactive: [1] 30.7% | [2] 35.8% | [3] 72.8% | [17] 86.4% | [5] 51.4% | [6] 23.5% | [7] 110% | [8] 61.2% | [9] 33.6% | [10] 41.9% | [11] 68.3% | [13] 22.5% | [14] 37.9% | [16] 20.1%

COc1cccc(/C=N\Nc2ccc([N+](=O)[O-])cn2)c1O
inactive: [1] 48.3% | [2] 10.6% | [3] 104% | [4] 68.7% | [5] 36.2% | [7] 63.9% | [8] 18.6% | [9] 30.1% | [10] 71.8% | [11] 54.3% | [12] 38% | [15] 82.2% | [16] 78.4%
active: [6] 8.54% | [14] 8.72%

COc1ccc(-c2nn(C(=O)NCCN(C)C)cc2-c2ccncc2)cc1Cl
inactive: [1] 20.5% | [2] 20.4% | [3] 76.9% | [17] 57.6% | [5] 54.1% | [6] 51.3% | [7] 66.5% | [8] 14.5% | [10] 58.6% | [12] 30.5% | [13] 19.3% | [14] 23.1% | [15] 76.4% | [16] 43.3%
active: [4] 9.29% | [11] -25.3%

Cc1ccc(Nc2cc(Cl)c([N+](=O)[O-])cc2[N+](=O)[O-])cc1
active: [1] 4.96% | [6] 0.375% | [9] 1.27% | [12] 9.72% | [14] 7.86%
inactive: [2] 26.8% | [3] 46.3% | [4] 83.5% | [5] 27.7% | [7] 92.1% | [8] 26.5% | [10] 31.3% | [11] 10.2% | [13] 25.9% | [15] 42.4% | [16] 45.9%

Cc1ccc2c(C)c3c(ccc4ccccc43)c[n+]2c1
inactive: [1] 58.2% | [2] 52.5% | [3] 90.3% | [17] 56.3% | [4] 83.8% | [5] 60.6% | [6] 53.2% | [7] 77.8% | [8] 95.9% | [10] 37% | [11] 83.2% | [12] 83.1% | [13] 35.7% | [14] 81.7% | [15] 72.6% | [16] 28.6%

O=C(Nc1cccc(C2=NCCN2)c1)c1ccc(N=Nc2ccc(C(=O)Nc3cccc(C4=NCCN4)c3)cc2)cc1
inactive: [1] 87.5% | [2] 37.5% | [3] 76.6% | [4] 77.3% | [5] 58.8% | [6] 77.4% | [7] 65.2% | [8] 100% | [9] 46.5% | [10] 69.1% | [11] 47.9% | [12] 70.7% | [13] 62.4% | [14] 53.1% | [15] 79.4% | [16] 72.8%

CCN1C(=O)N(CC)C2C1NC(=O)N2/N=C/C=C/c1ccccc1 (stereo unspecified)
active: [6] 7.58% | [11] -2.78%
inactive: [1] 20.3% | [2] 60.5% | [3] 80.1% | [4] 36.7% | [5] 53.2% | [7] 34.8% | [8] 38.7% | [9] 34.2% | [10] 52.1% | [12] 24.2% | [13] 12% | [14] 19.6% | [15] 64.2% | [16] 23.4%

COC(=O)CSc1ccc(Cl)cc1
inactive: [1] 78% | [2] 106% | [3] 107% | [4] 102% | [5] 93.9% | [6] 122% | [7] 108% | [8] 115% | [9] 98.7% | [10] 105% | [11] 107% | [12] 106% | [13] 97.2% | [14] 95.5% | [15] 97.4% | [16] 111%
